# Assay results: PubChem BioAssay (NCI)
# This is part of a sample that, as a whole, favours compounds with a hit. Of some 79,000 tested, about 15% had one in any assay. Values without a mark were called inactive. Activity calls are given as the source filed them. Rule as the data show it: active = growth inhibition above about 70%; inactive = the rest.
# Experiments:
# [1] = NCI Yeast Anticancer Drug Screen. Data for the wt2 strain (AID 169);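 also: 0% = growth of vehicle-treated yeast cultures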; details: S. cerevisiae wt2 strain growth inhibition, stronger effect = higher value
# In short: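 This strain belongs to a panel of yeast strains with defined genetic alterations in DNA damage repair or cell cycle control. Compounds are applied, and growth inhibition is measured against vehicle-treated cultures.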
# [2] = NCI Yeast Anticancer Drug Screen. Data for the mlh1 rad18 strain (AID 175); details: S. cerevisiae mlh1 rad18 strain growth inhibition, stronger effect = higher value
# In short: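 Read-out is yeast growth inhibition, calculated against vehicle-only controls. The compound was applied to a strain engineered with DNA damage repair alterations.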
# [3] = NCI Yeast Anticancer Drug Screen. Data for the rad18 strain (AID 177); details: S. cerevisiae rad18 mutant growth inhibition, stronger effect = higher value
# In short: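 Growth of the mutant yeast strain after compound exposure, normalised to vehicle-only cultures.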
# [4] = NCI Yeast Anticancer Drug Screen. Data for the rad52 strain (AID 147);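 also: 0% = growth of vehicle-treated control cultures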; details: S. cerevisiae rad52 mutant growth inhibition, stronger effect = higher value
# In short: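 Compounds are applied to a genetically defined yeast strain lacking normal DNA damage repair, and inhibition of growth is expressed relative to cultures given vehicle only.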
# [5] = NCI Yeast Anticancer Drug Screen. Data for the wt1 strain (AID 149);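 also: 0% = growth of vehicle-treated wt1 cultures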; details: S. cerevisiae wt1 strain (SPY 50644) growth inhibition, stronger effect = higher value
# In short: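 Vehicle-normalised growth inhibition; strain wt1; compound exposure.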
# [6] = NCI Yeast Anticancer Drug Screen. Data for the rad50EPP+ strain (AID 151);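 also: 0% = growth of vehicle-treated control cultures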; details: S. cerevisiae rad50 mutant strain, stronger effect = higher value
# In short: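 Compounds were applied to the rad50EPP+ yeast strain, which bears a defined DNA repair alteration, and growth inhibition was determined relative to vehicle-treated cultures.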
# [7] = NCI Yeast Anticancer Drug Screen. Data for the mgt1 strain (AID 153); details: S. cerevisiae mgt1 mutant growth inhibition, stronger effect = higher value
# In short: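 Strain: mgt1 yeast, one of a set carrying defined DNA damage repair or cell cycle control alterations. Compound-treated growth compared with vehicle.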
# [8] = NCI Yeast Anticancer Drug Screen. Data for the rad50 strain (AID 155);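 also: 0% = growth of vehicle-only cultures of the same strain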; details: S. cerevisiae rad50 strain growth inhibition, stronger effect = higher value
# In short: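 A DNA repair-deficient yeast mutant serves as the test organism; compound-induced growth inhibition is calculated against vehicle-treated cells.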
# [9] = NCI Yeast Anticancer Drug Screen. Data for the mec2-1 strain (AID 157); details: S. cerevisiae mec2-1 strain, stronger effect = higher value
# In short: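 Strain: mec2-1 (DNA repair/cell cycle alteration). Compound exposure, then growth measured; inhibition expressed relative to vehicle.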
# [10] = NCI Yeast Anticancer Drug Screen. Data for the rad14 strain (AID 159);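 also: 0% = growth of vehicle-treated control cultures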; details: S. cerevisiae rad14 strain growth inhibition, stronger effect = higher value
# In short: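 Vehicle-treated cultures served as the baseline for growth inhibition of a DNA repair-mutant yeast strain exposed to each compound.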
# [11] = NCI Yeast Anticancer Drug Screen. Data for the sgs1 mgt1 strain (AID 161);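 also: 0% = growth of cultures given vehicle only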; details: S. cerevisiae sgs1 mgt1 strain, stronger effect = higher value
# In short: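 Inhibition of yeast growth, normalised to vehicle-treated controls, is reported for a strain bearing genetic alterations in DNA damage repair.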
# [12] = NCI Yeast Anticancer Drug Screen. Data for the CLN2oe strain (AID 163);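 also: 0% = growth of vehicle-only control cultures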; details: S. cerevisiae CLN2oe strain, stronger effect = higher value
# In short: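 Growth of a genetically modified yeast strain is measured after compound exposure and compared with cultures given vehicle alone.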
# [13] = NCI Yeast Anticancer Drug Screen. Data for the cln2 rad14 strain (AID 165);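 also: 0% = growth equal to vehicle treated cultures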; details: S. cerevisiae cln2 rad14 strain, stronger effect = higher value
# In short: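 Compounds are applied to the cln2 rad14 yeast strain, and growth is then compared with that of vehicle-treated cultures to give inhibition.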
# [14] = NCI Yeast Anticancer Drug Screen. Data for the bub3 strain (AID 167); details: S. cerevisiae bub3 mutant strain, stronger effect = higher value
# In short: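 Inhibition values come from growth of compound-treated mutant yeast normalised to vehicle-treated controls.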
# [15] = NCI Yeast Anticancer Drug Screen. Data for the mlh1 strain (AID 171);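 also: 0% = growth of vehicle-treated control cultures of the same strain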; details: S. cerevisiae mlh1 strain growth inhibition, stronger effect = higher value
# In short: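 Growth of the mutant yeast strain after compound exposure, expressed as inhibition relative to vehicle-only controls.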
# [16] = NCI Yeast Anticancer Drug Screen. Data for the sgs1 strain (AID 173);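 also: 0% = growth of vehicle-only control cultures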; details: S. cerevisiae sgs1 mutant, stronger effect = higher value
# In short: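 Growth of a yeast strain bearing a defined genetic alteration is measured after compound treatment. Inhibition is expressed relative to vehicle-only controls.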
# [17] = at 5.0 µM (retest, dose inferred, filed as 0.5)
# [18] = at 50.0 µM (retest, dose inferred, filed as 5.0)
structure (smiles),measurement,setting,value
CCOC(=O)C1N=[N+](c2ccccc2)C(=O)/C1=C\n1c(=S)[nH]c2ccc([N+](=O)[O-])cc21 (stereo unspecified),growth inhibition,[1]; at 1.2 µM,0%
same,growth inhibition,[1]; at 3.7 µM,0%
same,growth inhibition,[1]; at 11.0 µM,-1%
same,growth inhibition,[1]; at 33.0 µM,1%
same,growth inhibition,[1]; at 100.0 µM,3%
same,growth inhibition,[2]; [17],24%
same,growth inhibition,[2]; [18],94% (active)
same,growth inhibition,[2]; at 50.0 µM,5.05%
same,growth inhibition,[3]; at 1.2 µM,-2%
same,growth inhibition,[3]; at 3.7 µM,1%
same,growth inhibition,[3]; at 11.0 µM,3%
same,growth inhibition,[3]; at 33.0 µM,7%
same,growth inhibition,[3]; at 100.0 µM,15%
CCCC(=O)Oc1ccc(/C=N/NC(N)=S)nc1,growth inhibition,[4]; at 1.2 µM,5%
same,growth inhibition,[4]; at 3.7 µM,-9%
same,growth inhibition,[4]; at 11.0 µM,-1%
same,growth inhibition,[4]; at 33.0 µM,8%
same,growth inhibition,[4]; at 100.0 µM,4%
same,growth inhibition,[5]; at 1.2 µM,1%
same,growth inhibition,[5]; at 3.7 µM,-19%
same,growth inhibition,[5]; at 11.0 µM,1%
same,growth inhibition,[5]; at 33.0 µM,-19%
same,growth inhibition,[5]; at 100.0 µM,-24%
same,growth inhibition,[6]; at 1.2 µM,-3%
same,growth inhibition,[6]; at 3.7 µM,7%
same,growth inhibition,[6]; at 11.0 µM,0%
same,growth inhibition,[6]; at 33.0 µM,-11%
same,growth inhibition,[6]; at 100.0 µM,-9%
same,growth inhibition,[7]; at 1.2 µM,-1%
same,growth inhibition,[7]; at 3.7 µM,-5%
same,growth inhibition,[7]; at 11.0 µM,-2%
same,growth inhibition,[7]; at 33.0 µM,-6%
same,growth inhibition,[7]; at 100.0 µM,-14%
same,growth inhibition,[8]; at 1.2 µM,-9%
same,growth inhibition,[8]; at 3.7 µM,-16%
same,growth inhibition,[8]; [17],-3%
same,growth inhibition,[8]; at 11.0 µM,-17%
same,growth inhibition,[8]; at 33.0 µM,-7%
same,growth inhibition,[8]; [18],14%
same,growth inhibition,[8]; at 50.0 µM,15%
same,growth inhibition,[8]; at 100.0 µM,4%
same,growth inhibition,[9]; at 1.2 µM,-3%
same,growth inhibition,[9]; at 3.7 µM,-2%
same,growth inhibition,[9]; [17],-2%
same,growth inhibition,[9]; at 11.0 µM,-4%
same,growth inhibition,[9]; at 33.0 µM,-2%
same,growth inhibition,[9]; [18],89% (active)
same,growth inhibition,[9]; at 50.0 µM,75.2% (active)
same,growth inhibition,[9]; at 100.0 µM,42%
same,growth inhibition,[10]; at 1.2 µM,2%
same,growth inhibition,[10]; at 3.7 µM,2%
same,growth inhibition,[10]; at 11.0 µM,-17%
same,growth inhibition,[10]; at 33.0 µM,-19%
same,growth inhibition,[10]; at 100.0 µM,-21%
same,growth inhibition,[11]; [17],-1%
same,growth inhibition,[11]; [18],25%
same,growth inhibition,[11]; at 50.0 µM,28.4%
same,growth inhibition,[12]; at 1.2 µM,-5%
same,growth inhibition,[12]; at 3.7 µM,-7%
same,growth inhibition,[12]; at 11.0 µM,-11%
same,growth inhibition,[12]; at 33.0 µM,-6%
same,growth inhibition,[12]; at 100.0 µM,-8%
same,growth inhibition,[13]; [17],-3%
same,growth inhibition,[13]; [18],33%
same,growth inhibition,[13]; at 50.0 µM,11.3%
same,growth inhibition,[14]; at 1.2 µM,-5%
same,growth inhibition,[14]; at 3.7 µM,-6%
same,growth inhibition,[14]; [17],-4%
same,growth inhibition,[14]; at 11.0 µM,-9%
same,growth inhibition,[14]; at 33.0 µM,-20%
same,growth inhibition,[14]; [18],-14%
same,growth inhibition,[14]; at 50.0 µM,0.95%
same,growth inhibition,[14]; at 100.0 µM,-21%
same,growth inhibition,[1]; at 1.2 µM,-13%
same,growth inhibition,[1]; at 3.7 µM,-5%
same,growth inhibition,[1]; at 11.0 µM,-6%
same,growth inhibition,[1]; at 33.0 µM,6%
same,growth inhibition,[1]; at 100.0 µM,10%
same,growth inhibition,[15]; at 1.2 µM,-9%
same,growth inhibition,[15]; at 3.7 µM,-6%
same,growth inhibition,[15]; at 11.0 µM,-8%
same,growth inhibition,[15]; at 33.0 µM,-9%
same,growth inhibition,[15]; at 100.0 µM,-14%
same,growth inhibition,[2]; [17],-4%
same,growth inhibition,[2]; [18],26%
same,growth inhibition,[2]; at 50.0 µM,19.1%
same,growth inhibition,[3]; at 1.2 µM,-7%
same,growth inhibition,[3]; at 3.7 µM,2%
same,growth inhibition,[3]; at 11.0 µM,-2%
same,growth inhibition,[3]; at 33.0 µM,-8%
same,growth inhibition,[3]; at 100.0 µM,-10%
CCCCC(CC)C(=O)[O][Sn]([CH2]CCC)([CH2]CCC)[O]C(=O)C(CC)CCCC (stereo unspecified),growth inhibition,[4]; at 1.2 µM,6%
same,growth inhibition,[4]; at 3.7 µM,11%
same,growth inhibition,[4]; at 11.0 µM,47%
same,growth inhibition,[4]; at 33.0 µM,92% (active)
same,growth inhibition,[4]; at 100.0 µM,98% (active)
same,growth inhibition,[5]; at 1.2 µM,-14%
same,growth inhibition,[5]; at 3.7 µM,-7%
same,growth inhibition,[5]; at 11.0 µM,46%
same,growth inhibition,[5]; at 33.0 µM,93% (active)
same,growth inhibition,[5]; at 100.0 µM,98% (active)
same,growth inhibition,[6]; at 1.2 µM,18%
same,growth inhibition,[6]; at 3.7 µM,6%
same,growth inhibition,[6]; at 11.0 µM,8%
same,growth inhibition,[6]; at 33.0 µM,12%
same,growth inhibition,[6]; at 100.0 µM,29%
same,growth inhibition,[7]; at 1.2 µM,-11%
same,growth inhibition,[7]; at 3.7 µM,9%
same,growth inhibition,[7]; at 11.0 µM,60%
same,growth inhibition,[7]; at 33.0 µM,95% (active)
same,growth inhibition,[7]; at 100.0 µM,98% (active)
same,growth inhibition,[8]; at 1.2 µM,14%
same,growth inhibition,[8]; at 3.7 µM,11%
same,growth inhibition,[8]; [17],50%
same,growth inhibition,[8]; at 11.0 µM,51%
same,growth inhibition,[8]; at 33.0 µM,92% (active)
same,growth inhibition,[8]; [18],98% (active)
same,growth inhibition,[8]; at 50.0 µM,86.4% (active)
same,growth inhibition,[8]; at 100.0 µM,97% (active)
same,growth inhibition,[9]; at 1.2 µM,-11%
same,growth inhibition,[9]; at 3.7 µM,14%
same,growth inhibition,[9]; [17],72% (active)
same,growth inhibition,[9]; at 11.0 µM,56%
same,growth inhibition,[9]; at 33.0 µM,94% (active)
same,growth inhibition,[9]; [18],69%
same,growth inhibition,[9]; at 50.0 µM,87.7% (active)
same,growth inhibition,[9]; at 100.0 µM,98% (active)
same,growth inhibition,[10]; at 1.2 µM,-8%
same,growth inhibition,[10]; at 3.7 µM,3%
same,growth inhibition,[10]; at 11.0 µM,47%
same,growth inhibition,[10]; at 33.0 µM,90% (active)
same,growth inhibition,[10]; at 100.0 µM,97% (active)
same,growth inhibition,[11]; [17],2%
same,growth inhibition,[11]; [18],95% (active)
same,growth inhibition,[11]; at 50.0 µM,89.4% (active)
same,growth inhibition,[12]; at 1.2 µM,-21%
same,growth inhibition,[12]; at 3.7 µM,5%
same,growth inhibition,[12]; at 11.0 µM,37%
same,growth inhibition,[12]; at 33.0 µM,92% (active)
same,growth inhibition,[12]; at 100.0 µM,98% (active)
same,growth inhibition,[13]; [17],59%
same,growth inhibition,[13]; [18],97% (active)
same,growth inhibition,[13]; at 50.0 µM,86.2% (active)
same,growth inhibition,[14]; at 1.2 µM,6%
same,growth inhibition,[14]; at 3.7 µM,18%
same,growth inhibition,[14]; [17],44%
same,growth inhibition,[14]; at 11.0 µM,68%
same,growth inhibition,[14]; at 33.0 µM,95% (active)
same,growth inhibition,[14]; [18],93% (active)
same,growth inhibition,[14]; at 50.0 µM,89.8% (active)
same,growth inhibition,[14]; at 100.0 µM,98% (active)
same,growth inhibition,[1]; at 1.2 µM,-27%
same,growth inhibition,[1]; at 3.7 µM,-10%
same,growth inhibition,[1]; at 11.0 µM,49%
same,growth inhibition,[1]; at 33.0 µM,90% (active)
same,growth inhibition,[1]; at 100.0 µM,98% (active)
same,growth inhibition,[15]; at 1.2 µM,-38%
same,growth inhibition,[15]; at 3.7 µM,-21%
same,growth inhibition,[15]; at 11.0 µM,33%
same,growth inhibition,[15]; at 33.0 µM,88% (active)
same,growth inhibition,[15]; at 100.0 µM,97% (active)
same,growth inhibition,[16]; at 1.2 µM,2%
same,growth inhibition,[16]; at 3.7 µM,-5%
same,growth inhibition,[16]; at 11.0 µM,37%
same,growth inhibition,[16]; at 33.0 µM,89% (active)
same,growth inhibition,[16]; at 100.0 µM,97% (active)
same,growth inhibition,[3]; at 1.2 µM,-2%
same,growth inhibition,[3]; at 3.7 µM,0%
same,growth inhibition,[3]; at 11.0 µM,46%
same,growth inhibition,[3]; at 33.0 µM,91% (active)
same,growth inhibition,[3]; at 100.0 µM,97% (active)
